Compound activity as filed in PubChem.
Compounds with a hit are over-represented: about 7.4% of the library has one in this group of screens.
FLuc modulator = counter-screen for miR-21 project: firefly luciferase inhibitors or activators | purified FLuc, Km substrates, luminescence inhibition | Potency, µM (titrated, usually from 57.5 µM), inactives show at the highest dose activity change, negative = inhibition, hits mostly inhibitors | 360,000 compounds, 6.9% hits;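 further: plate controls were vehicle for no effect and reference inhibitor for full effect; nearly all actives have a fitted effect of over 55% in size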
Target sequence (P08659 whole entry, looked up): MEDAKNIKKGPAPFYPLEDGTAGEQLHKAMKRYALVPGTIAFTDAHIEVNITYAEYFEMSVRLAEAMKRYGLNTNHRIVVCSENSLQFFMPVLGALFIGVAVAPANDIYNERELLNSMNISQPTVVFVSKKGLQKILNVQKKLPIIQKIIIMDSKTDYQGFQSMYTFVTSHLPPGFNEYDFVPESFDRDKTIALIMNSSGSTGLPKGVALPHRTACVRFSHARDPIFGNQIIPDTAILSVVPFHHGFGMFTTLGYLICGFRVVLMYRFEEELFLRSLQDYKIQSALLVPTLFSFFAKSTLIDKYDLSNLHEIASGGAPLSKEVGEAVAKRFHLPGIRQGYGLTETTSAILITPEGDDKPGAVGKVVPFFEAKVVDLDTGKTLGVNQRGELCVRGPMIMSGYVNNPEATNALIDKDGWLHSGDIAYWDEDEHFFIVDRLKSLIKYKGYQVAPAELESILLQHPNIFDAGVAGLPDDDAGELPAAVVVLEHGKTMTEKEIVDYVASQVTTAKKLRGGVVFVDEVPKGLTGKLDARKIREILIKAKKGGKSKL
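Biochemical qHTS of compounds, final roughly 60 µM downward over six points, against 10 nM purified firefly luciferase using Km concentrations of substrates (10 uM D-luciferin, 10 uM ATP) in Tris acetate pH 7.5 buffer; luminescence output.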
SMN2 splice up = enhancers of SMN2 splice variant expression. HEK293 SMN2-luciferase splicing reporter, luminescence, 30-36 h. Potency, µM (top dose mostly 46.1 µM), for the others: top-dose activity change, positive = activation, hits mostly activators. 210,000 compounds, 2.8% hits. AID 1458; further: % of control where 0% means no effect; nearly all actives have a fitted effect of over 55% in size
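HEK293 cells carry an SMN2 minigene-luciferase reporter in which exon 7 inclusion puts luciferase in frame. Cells were seeded at 2000 cells/well, attached for 10-12 hours, then exposed to compounds for 30-36 hours at 37C before ONE-Glo luminescence.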
ELG1 genotox = inducers of genotoxicity in HEK293T ELG1-luciferase cells. HEK293T ELG1-luciferase reporter, luminescence, 16 h. Potency, µM (top dose mostly 46 µM), for inactives: top-dose activity change, positive = activation, hits mostly activators. 330,000 compounds, 1.3% hits. AID 504466; further: % of control where 0% means no effect; nearly all actives have a fitted effect of over 60% in size
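After overnight (16 hr) compound treatment at 37 °C, ELG1-luciferase HEK293T cells were lysed with ONE-Glo; luminescence quantified 30 min later at room temperature.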
NPC1 prom act = NPC1 promoter activation; 320,000 compounds, 2.4% hits; Huh7 NPC1 promoter luciferase reporter, 24 h; Potency, µM (doses to about 9.22 µM), inactives show top-dose activation, actives largely listed as activators; further: % of control where 0% means no effect; nearly all actives have a fitted effect of over 60% in size
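NPC1 promoter–luciferase Huh7 cells; 24 h compound; luminescence.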
Rab9 promoter act = Rab9 promoter activation | Huh7 Rab9 promoter-luciferase reporter, luminescence, 24 h | Potency, µM (titrated, usually from 9.22 µM), inactives show at the top dose activation, negative = inhibition, most hits filed as activators | 320,000 compounds, 2.8% hits | AID 485297; further: % of control where 0% means no effect; nearly all actives have a fitted effect of over 60% in size
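Cells were plated at 1500 per well in reduced-serum medium with 10% FBS and left 2 h. Compound in DMSO was then added for 24 h at 37 °C. Reporter signal was read by luminescence after 10 min with luciferase detection reagent.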
Starred values were filed as active, the others as inactive; [ ] = dose if it differs, or a comment. The call rests on the fitted dose curve; in most records, active means well fitted curve in the direction sought with a large enough effect; inconclusive means small, poorly fitted or top-dose-only effect, or another doubt; inactive means no such curve, though single readings can be large; an effect the other way counts as inactive or inconclusive. Potency means the concentration at half of the fitted maximal effect.

How did O=C(c1cc(-c2ccccn2)nc2ccccc12)N1CCN(c2ncccn2)CC1 do in these assays?
FLuc modulator: inconclusive; SMN2 splice up: 15.0%; ELG1 genotox: -6.8%; NPC1 prom act: -5.3%; Rab9 promoter act: 11.4%

How did Cc1ccc(-c2nc(Nc3ccc(N4CCOCC4)cc3)c3ccccc3n2)cc1 do in these assays?
FLuc modulator: 23.9µM*; ELG1 genotox: -6.9%; NPC1 prom act: 0.4%; Rab9 promoter act: -3.2%

How did Cc1cc(C(=O)Nc2ccc(C(=O)O)cc2)c(C)o1 do in these assays?
FLuc modulator: inconclusive; ELG1 genotox: 1.0%; NPC1 prom act: 1.2%; Rab9 promoter act: 0.1%

What do the screens show for `CCS(=O)(=O)N1Cc2ccccc2CC1C(=O)Nc1nccs1` (centres undefined)?
FLuc modulator: inconclusive; SMN2 splice up: 17.8µM*; ELG1 genotox: inconclusive; NPC1 prom act: 0.1%; Rab9 promoter act: 5.0%

How did Cc1cccc2cc(CN(CCCO)C(=O)Nc3ccc(Cl)cc3)c(=O)[nH]c12 do in these assays?
FLuc modulator: inconclusive; SMN2 splice up: -11.3%; ELG1 genotox: 1.7%; NPC1 prom act: -2.8%; Rab9 promoter act: 2.9%

How did COc1ccc(/C=C/c2onc(C)c2S(=O)(=O)N2CCC(C(=O)N3CCC(C)CC3)CC2)cc1 do in these assays?
FLuc modulator: -1.6%; ELG1 genotox: -0.6%; NPC1 prom act: -5.7%; Rab9 promoter act: -4.2%

What do the screens show for `O=C(CN1CCN(c2ccccc2O)CC1)NCCCc1ccccc1`?
FLuc modulator: 1.5%; SMN2 splice up: -8.7%; ELG1 genotox: -0.1%; NPC1 prom act: 1.1%; Rab9 promoter act: -7.2%

Results for CN(C)S(=O)(=O)c1ccc(C(=O)Nc2cccc(C(=O)O)c2)cc1 ?
FLuc modulator: 21.3µM*; SMN2 splice up: 14.3%

Results for CCC1SC(=NC(=O)c2ccc(Cl)c(Cl)c2)NC1=O (centres undefined) ?
FLuc modulator: 23.9µM*; SMN2 splice up: inconclusive; ELG1 genotox: inconclusive; NPC1 prom act: 23.2%; Rab9 promoter act: 22.9%

Results for Cc1cccc(C)c1NC(=O)Cn1nnc(C(=O)Nc2c(C)cccc2C)c1N ?
FLuc modulator: -8.8%; SMN2 splice up: -9.8%

Results for Cc1ccc2c(C)c(C(=O)N3CCN(Cc4ccc5c(c4)OCO5)CC3)oc2c1C ?
FLuc modulator: 23.9µM*; ELG1 genotox: 17.3%; NPC1 prom act: inconclusive; Rab9 promoter act: inconclusive

Results for c1cc(-c2noc(CCC3CCCC3)n2)ccn1 ?
FLuc modulator: inconclusive; SMN2 splice up: inconclusive; ELG1 genotox: inconclusive; NPC1 prom act: 12.0%; Rab9 promoter act: 11.2%

Results for COc1ccc(C(=O)CSc2ccc(-c3ccco3)nn2)cc1 ?
FLuc modulator: inconclusive; SMN2 splice up: 11.3%; ELG1 genotox: 1.1%; NPC1 prom act: 0.0%; Rab9 promoter act: -3.1%

What do the screens show for `O=C(Nc1ccc(C(=O)N2CCCC2)cc1)c1ccc(F)cc1Cl`?
FLuc modulator: -2.8%; ELG1 genotox: 5.9%; NPC1 prom act: -3.9%; Rab9 promoter act: 3.7%

What do the screens show for `CCCCC(=O)Nc1ccc2oc(-c3ccncc3)nc2c1`?
FLuc modulator: -20.0%; SMN2 splice up: -5.9%; ELG1 genotox: 17.8%; NPC1 prom act: 2.1%; Rab9 promoter act: 4.0%

How did COc1ccccc1C(=O)ON=C1c2ccccc2-c2ccccc21 do in these assays?
FLuc modulator: 21.3µM*; SMN2 splice up: -13.0%; ELG1 genotox: -7.6%; NPC1 prom act: 4.3%; Rab9 promoter act: -5.1%

How did Cc1ccc(N=Nc2c(N)nn(-c3ccccc3)c2N)cc1 do in these assays?
FLuc modulator: 6.01µM*; SMN2 splice up: 10µM*; ELG1 genotox: inconclusive; NPC1 prom act: inconclusive; Rab9 promoter act: inconclusive

Results for Cc1nc2sc(-c3ccccc3)cc2c(=O)n1-n1cccc1 ?
FLuc modulator: 7.57µM*; ELG1 genotox: inconclusive; NPC1 prom act: 1.26µM*; Rab9 promoter act: 1.58µM*

How did O=c1cc(CO)oc2ccccc12 do in these assays?
ELG1 genotox: 1.8%

Results for O=C(Oc1ccc2c(c1)OCO2)c1cccs1 ?
FLuc modulator: 10.7µM*; SMN2 splice up: inconclusive; ELG1 genotox: 5.1%; NPC1 prom act: 2.2%; Rab9 promoter act: -5.0%

How did N/C(=N\OC(=O)CCCOc1ccc(Cl)cc1Cl)c1ccccn1 do in these assays?
FLuc modulator: -18.5%; SMN2 splice up: -2.9%; ELG1 genotox: 2.2%; NPC1 prom act: -8.1%; Rab9 promoter act: 0.1%

How did CCc1cc2c(SCC(=O)c3cccs3)ncnc2s1 do in these assays?
FLuc modulator: -11.8%; SMN2 splice up: inconclusive; ELG1 genotox: 23.1µM*; NPC1 prom act: 22.1%; Rab9 promoter act: 7.3%

Results for Cc1cc(/C=C2\SC(=S)N(C)C2=O)c(C)n1-c1ccc(O)cc1 ?
FLuc modulator: 0.536µM*; ELG1 genotox: inconclusive; NPC1 prom act: -14.7%; Rab9 promoter act: -25.9%

What do the screens show for `CCOc1cccc(NC(=O)/C(C#N)=C\c2cccnc2)c1`?
FLuc modulator: inconclusive; SMN2 splice up: -6.7%; ELG1 genotox: 1.5%; NPC1 prom act: -1.9%; Rab9 promoter act: -1.0%

Results for O=S(=O)(c1ccc(S(=O)(=O)N2CCCC2)cc1)N1CCCCC1 ?
FLuc modulator: 0.9%; ELG1 genotox: -0.3%; NPC1 prom act: -1.1%; Rab9 promoter act: 0.5%

What do the screens show for `Cc1cc(S(=O)(=O)Nc2ccc3c(c2)n(C)c(=O)n3C)ccc1F`?
FLuc modulator: 2.5%; SMN2 splice up: -34.8%; ELG1 genotox: inconclusive; NPC1 prom act: -4.8%; Rab9 promoter act: -4.8%

What do the screens show for `C/C(=N\NC(=O)c1cccc(N/N=C(\C)c2ccncc2)c1)c1ccncc1`?
FLuc modulator: inconclusive; SMN2 splice up: 9.0%; ELG1 genotox: -4.7%; NPC1 prom act: 5.9%; Rab9 promoter act: 18.8%

How did COc1ccc(-n2c(C)n[nH]c2=O)cc1 do in these assays?
FLuc modulator: 6.3%; SMN2 splice up: -6.2%; ELG1 genotox: 1.6%; NPC1 prom act: -1.4%; Rab9 promoter act: -3.3%

What do the screens show for `CCN(CC)c1ccc(/C=N/NC(=O)C2CC2)cc1`?
FLuc modulator: 15.1µM*; ELG1 genotox: inconclusive; NPC1 prom act: 16.0%; Rab9 promoter act: inconclusive

What do the screens show for `C[C@@H]1C[C@H]2[C@H]3C[C@@H](F)C4=CC(=O)C=C[C@]4(C)[C@@]3(Cl)[C@@H](O)C[C@@]2(C)[C@@H]1C(=O)COC(=O)C(C)(C)C`?
SMN2 splice up: -6.5%[20.6 µM]

What do the screens show for `CCOC(=O)c1c(NC(=O)CSc2nnnn2CC)sc(C)c1C`?
FLuc modulator: 1.5%; SMN2 splice up: -18.6%; ELG1 genotox: -1.6%; NPC1 prom act: -4.0%; Rab9 promoter act: -11.2%

What do the screens show for `CC(C)c1ccc(OCc2cccc(C(=O)N/N=C/c3cccnc3)c2)cc1`?
FLuc modulator: 0.849µM*; SMN2 splice up: 0.224µM*; ELG1 genotox: 0.461µM*; NPC1 prom act: 0.282µM*; Rab9 promoter act: inconclusive

What do the screens show for `CC(=O)N1CCN(Cc2nc3cc(NC(=O)NC4CCCCC4)ccc3n2C)CC1`?
FLuc modulator: -14.0%; SMN2 splice up: 20.9%; ELG1 genotox: 9.3%; NPC1 prom act: 1.0%; Rab9 promoter act: -2.8%

Results for CCOc1ccc(-c2cc(C(=O)N3CCN(c4cc(Cl)ccc4C)CC3)c3ccccc3n2)cc1 ?
FLuc modulator: 9.53µM*
